Screens from PubChem.
A selection: hits, their analogues and other compounds. The true share with any hit is near 4%.
TROY signal inh: blocks TROY-dependent signaling in reporter cells | Q293 LMP1-TROYcd NF-kB luciferase reporter, 4 h | inhibition, % at 10 µM | actives 0.98% (n = 360,000);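 active means compounds whose plate-normalised and pattern-corrected inhibition of the luciferase reporter signal at the single screening dose is 50% or more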
KKLEB cytotox: reduces viability of KKLEB cystic fibrosis airway cells; actives 0.36% (n = 360,000); AID 602141; KKLEB CF airway cells viability, ATPlite luminescence, overnight; stronger effect = lower value; cells stimulated with P. aeruginosa culture filtrate; activity change (cytotoxicity), % at 5 µM;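 active means corrected activity change at or below -50% at 5 µM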
HIF-2a block: inhibitors of HIF-2a. AID 624352. actives 0.72% (n = 360,000). 786-0 RCC cells HIF-2a reporter, luciferase luminescence, overnight. inhibition, % at 18.8 µM;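 active means inhibition of the luminescence signal of 40% or more relative to plate controls, in a single-dose primary screen at 18.75 µM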
Peg3 prom inh: reduces Peg3 promoter-driven luciferase expression in HeLa. HeLa PEG-Prom luciferase reporter, luminescence, overnight. inhibition, % at 20 µM. actives 1.7% (n = 360,000). AID 588405;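 active means inhibition of at least 50% at 20 µM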
CF NFkB block: cystic fibrosis NF-kB activation inhibition. KKLEB NF-kB-GFP reporter, PAF-induced, GFP fluorescence overnight. actives 0.86% (n = 360,000). inhibition, % at 5 µM;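 active means at least 50% inhibition at 5 µM, scaled per plate between neutral and stimulator controls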;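 further: PAF is a Pseudomonas aeruginosa culture filtrate used as stimulus; plate controls were PAF-stimulated DMSO wells for no effect and unstimulated DMSO wells for full effect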
TWEAK Fn14 block: blocks TWEAK-Fn14 interaction in a reporter cell assay. actives 2% (n = 360,000). AID 1159606. TWEAK-stimulated Fn14 reporter cells, luciferase luminescence, 8 h. inhibition, % at 10 µM; in the data active means inhibition above about 50%
Numbers without * were called inactive.

For CCC1C(=NO)C(CC)C(c2ccccc2)NC1c1ccccc1 (stereo not given) the results were TROY signal inh 38, KKLEB cytotox -8, HIF-2a block 32, Peg3 prom inh 64*, CF NFkB block 48 and TWEAK Fn14 block -6.
For COc1ccc(Nc2nnc(-c3ccncc3)s2)cc1Cl the results were TROY signal inh 51*, KKLEB cytotox 4, HIF-2a block 8, Peg3 prom inh 21, CF NFkB block -21 and TWEAK Fn14 block 38.
Cc1c(C(=O)NCc2ccc3c(c2)OCCO3)sc(=O)n1Cc1ccccc1C#N was read as TROY signal inh 10, KKLEB cytotox 6, HIF-2a block -8, Peg3 prom inh 21, CF NFkB block -5 and TWEAK Fn14 block 6.
For Cc1cccc(-c2nc3c(c(SCC(=O)N4CCOCC4)n2)COC(C)(C)C3)c1 the results were TROY signal inh 1, KKLEB cytotox 2, HIF-2a block -12, Peg3 prom inh -20, CF NFkB block 10 and TWEAK Fn14 block 2.
Screening Cc1nn(CC(=O)Nc2ccc3c(c2)CCC3)c(C)c1[N+](=O)[O-] returned TROY signal inh -17, KKLEB cytotox 17, HIF-2a block -27, Peg3 prom inh 0, CF NFkB block -31 and TWEAK Fn14 block 1.
Cc1nnc(N2C(=O)c3cccc4c([N+](=O)[O-])ccc(c34)C2=O)s1 was read as TROY signal inh 44, KKLEB cytotox 8, HIF-2a block -1, Peg3 prom inh 24, CF NFkB block -12 and TWEAK Fn14 block -35.
COc1cc(CN2CCc3ccccc3C2)cc([N+](=O)[O-])c1O was read as TROY signal inh 10, KKLEB cytotox 9, HIF-2a block 16, Peg3 prom inh 5, CF NFkB block 3 and TWEAK Fn14 block 0.
`Cc1nc([N+](=O)[O-])cn1CC(=O)c1ccc(Cl)cc1` gave TROY signal inh -5, KKLEB cytotox 2, HIF-2a block 19, Peg3 prom inh 15, CF NFkB block -16 and TWEAK Fn14 block 17.
Screening O=C(CNC(=O)C(c1ccccc1)c1ccccc1)N/N=C\c1cccc(O)c1 returned TROY signal inh 5, KKLEB cytotox 3, HIF-2a block 0, Peg3 prom inh 2, CF NFkB block -5 and TWEAK Fn14 block 7.
`O=C(COC(=O)c1cccnc1Cl)NCC1CCCO1` (stereo not given) gave TROY signal inh -1, KKLEB cytotox 16, HIF-2a block 10, Peg3 prom inh 1, CF NFkB block 2 and TWEAK Fn14 block -8.
Brc1csc(/C=N/Nc2nc3ccccc3s2)c1 was read as TROY signal inh -11, KKLEB cytotox -6, HIF-2a block -242, Peg3 prom inh -274, CF NFkB block -38 and TWEAK Fn14 block 30.
Cc1cc(C)c(S(=O)(=O)NCc2ccc3c(c2)cc(C)n3C)c(C)c1 was read as TROY signal inh 11, KKLEB cytotox -3, HIF-2a block 6, Peg3 prom inh 7, CF NFkB block -2 and TWEAK Fn14 block 35.
Screening Cc1c(C(=O)N2CCN(Cc3ccc4c(c3)OCO4)CC2)sc2ncnc(N3CCN(c4ccccc4F)CC3)c12 returned TROY signal inh 50, KKLEB cytotox -18, HIF-2a block -20, Peg3 prom inh 58*, CF NFkB block -24 and TWEAK Fn14 block 88*.
`CCOC(=O)c1ccc(Nc2nc(C)cc(C)n2)cc1` gave TROY signal inh -54, KKLEB cytotox -10, HIF-2a block -50, Peg3 prom inh -90, CF NFkB block -7 and TWEAK Fn14 block 8.
Screening CC[C@]12c3[nH]c4ccc(Cl)cc4c3CCN1C(=O)[C@@H](CC(=O)NC/C=C(\C)CCC=C(C)C)C[C@@H]2C(=O)N1CCN(C(=O)C2CC2)CC1 returned TROY signal inh 38, KKLEB cytotox -4, HIF-2a block -28, Peg3 prom inh 60*, CF NFkB block 19 and TWEAK Fn14 block 44.
For CC(C)N(C(=O)[C@H]1C[C@H](CC(=O)NCCCN(C)C)C(=O)N2CCc3c([nH]c4cc(-c5ccco5)ccc34)[C@]12C)C(C)C the results were TROY signal inh -1, KKLEB cytotox -15, HIF-2a block -30, Peg3 prom inh 91*, CF NFkB block 40 and TWEAK Fn14 block 15.
`O=C(/C=C/c1ccccc1)CCN1CCOCC1` gave TROY signal inh 12, KKLEB cytotox -7, HIF-2a block -8, Peg3 prom inh 92*, CF NFkB block 7 and TWEAK Fn14 block 19.
O=C1OC(c2ccccc2)(c2cc(Br)c(O)c(Br)c2)c2ccccc21 (stereo not given) was read as TROY signal inh 53*, KKLEB cytotox 7, HIF-2a block 16, Peg3 prom inh 7, CF NFkB block 4 and TWEAK Fn14 block 33.
`Cc1[nH]nc(-c2cccnc2)c1N=NN(C)C` gave TROY signal inh 33, KKLEB cytotox -16, HIF-2a block 29, Peg3 prom inh 71*, CF NFkB block 5 and TWEAK Fn14 block 22.
For O=C(Nc1ccc2oc(-c3ccccc3)nc2c1)c1cc(-n2cnnc2)ccc1Cl the results were TROY signal inh -34, KKLEB cytotox 10, HIF-2a block -217, Peg3 prom inh -118, CF NFkB block -20 and TWEAK Fn14 block 32.
`COc1ccccc1NS(=O)(=O)c1cccc(NC(=O)c2ccc3ccccc3n2)c1` gave TROY signal inh 33, KKLEB cytotox -1, HIF-2a block -73, Peg3 prom inh 4, CF NFkB block -18 and TWEAK Fn14 block 69*.
For O=[N+]([O-])c1cc(-c2nnc(Nc3ccc(O)cc3)c3ccccc23)ccc1N1CCOCC1 the results were TROY signal inh 29, KKLEB cytotox 8, HIF-2a block 3, Peg3 prom inh 52*, CF NFkB block 13 and TWEAK Fn14 block 39.
`Cc1cc(Br)ccc1NC(=O)c1ccco1` gave TROY signal inh -42, KKLEB cytotox 16, HIF-2a block -133, Peg3 prom inh -69, CF NFkB block 11 and TWEAK Fn14 block -9.
For CCCOCCOC(=O)c1[nH]c2c(c1C)C(=O)CC(c1cc(OC)ccc1OC)C2 (stereo not given) the results were TROY signal inh 32, KKLEB cytotox -16, HIF-2a block -2, Peg3 prom inh -20, CF NFkB block 54* and TWEAK Fn14 block 8.
Screening CC(C)(C)n1[nH]c2c3c(ccc2c1=O)C(=O)c1ccccc1C3=O returned TROY signal inh 45, KKLEB cytotox -8, HIF-2a block -33, Peg3 prom inh -27, CF NFkB block -16 and TWEAK Fn14 block 64*.
Fc1cccc(Cc2c(-c3ccco3)nc3c4ccccc4ccn23)c1 was read as TROY signal inh 7, KKLEB cytotox -20, HIF-2a block -235, Peg3 prom inh -271, CF NFkB block -6 and TWEAK Fn14 block 51*.
Screening Cc1ccc(NC(=O)c2cc3ccccc3o2)cc1S(=O)(=O)N(C)C returned TROY signal inh -9, KKLEB cytotox -35, HIF-2a block -298, Peg3 prom inh -180, CF NFkB block 1 and TWEAK Fn14 block 40.
For CC(=O)c1c(O)c2ccccc2n(C2CCCCC2)c1=O the results were TROY signal inh 56*, KKLEB cytotox 0, HIF-2a block 19, Peg3 prom inh 18, CF NFkB block 49 and TWEAK Fn14 block 65*.
For CC(C)(C)NC(=O)C1c2ccccc2OCC(=O)N1Cc1cccnc1 (stereo not given) the results were TROY signal inh -3, HIF-2a block -2 and TWEAK Fn14 block -14.
